# Screening data from PubChem BioAssay.
# HPGD inh: qHTS Assay for Inhibitors of HPGD (15-Hydroxyprostaglandin Dehydrogenase); purified HPGD, NADH fluorescence kinetic, PGE2 substrate; AID 894, 2007; 15-hydroxyprostaglandin dehydrogenase [NAD(+)] (Homo sapiens), P15428; 150,000 compounds, 4.3% hits; Potency, µM, for the others: at the top dose activity change, negative = inhibition, hits mostly inhibitors; also: potency is read from the fitted curve at half-maximal effect
#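 20 nM HPGD preincubated 15 min at room temperature with compound in 50 mM Tris-HCl pH 8, 0.01% Tween 20. Started with 1 mM NAD+ and 30 uM prostaglandin E2; NADH fluorescence (360/450 nm) read 5 times over 30-s intervals, last minus first.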
# IMPase inh: qHTS Assay for Identifying the Cell-Membrane Permeable IMPase Inhibitors | inhibition (IP1 accumulation), % at 46.1 µM | CHO-M1 cells, IP1 accumulation, HTRF TR-FRET ratio | 120,000 tested, under 10 active; active = well fitted curve in the direction sought with a large enough effect in the signal ratio, not every such curve was filed as active; inconclusive = small, poorly fitted or top-dose-only effect, or a change in a side signal; inactive = no such curve, though single readings can be large or run the other way; the % refers to the signal ratio;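 also: cells stimulated with carbachol in lithium chloride buffer; plate controls were DMSO basal wells for no effect and reference inhibitor wells for full effect; higher means more IMPase inhibition seen as more IP1 and lower FRET ratio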
#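 Cellular IMPase inhibition is scored as a rise in cytosolic IP1, detected by competitive TR-FRET between d2-labelled IP1 and a europium anti-IP1 antibody. M1-expressing CHO cells were stimulated with carbachol for 30 min at 37C, with lithium (50 mM LiCl) present in the buffer.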
# ALDH1A1 block: qHTS Assay for Inhibitors of Aldehyde Dehydrogenase 1 (ALDH1A1). Aldehyde dehydrogenase 1A1 (Homo sapiens), P00352. Purified ALDH1A1, NADH fluorescence, propionaldehyde substrate. Potency, µM (series often up to 75.3 µM), for the others: at the highest dose activity, negative = inhibition, hits mostly inhibitors. 220,000 compounds, 7.3% hits. AID 1030, 2008;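 also: potency is read from the fitted curve at half-maximal effect; plate controls were no enzyme wells and a reference inhibitor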
# Target sequence (P00352 whole entry, looked up): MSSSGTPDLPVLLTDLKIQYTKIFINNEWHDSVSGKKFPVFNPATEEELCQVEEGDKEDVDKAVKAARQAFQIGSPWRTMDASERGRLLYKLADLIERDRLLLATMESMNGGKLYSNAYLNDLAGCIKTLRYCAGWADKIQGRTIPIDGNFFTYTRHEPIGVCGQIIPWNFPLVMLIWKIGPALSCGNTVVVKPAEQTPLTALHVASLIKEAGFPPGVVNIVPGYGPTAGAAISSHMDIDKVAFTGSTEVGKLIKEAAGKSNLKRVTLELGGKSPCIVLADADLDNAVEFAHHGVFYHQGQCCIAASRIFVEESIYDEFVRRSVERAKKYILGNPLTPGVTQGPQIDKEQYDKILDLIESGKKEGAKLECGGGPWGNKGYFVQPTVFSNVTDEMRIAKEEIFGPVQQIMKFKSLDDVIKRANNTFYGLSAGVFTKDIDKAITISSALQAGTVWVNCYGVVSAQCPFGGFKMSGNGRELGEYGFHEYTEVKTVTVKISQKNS
# Numbers without * were called inactive; ? = inconclusive; · = no result given; [ ] = another dose, or the depositor's remark. This is a sample that favours compounds with a hit; in the whole collection about 9% have one here. Unless noted, calls follow the shape of the dose curve; as a rule, active = well fitted inhibition curve with a large enough effect (not every such curve was filed as active); inconclusive = small, poorly fitted or top-dose-only effect, or another doubt; inactive = no such curve, though single readings can be large or run the other way. Unless noted, % is scaled to controls: 0 for no effect and ±100 for the full control effect.
SMILES,HPGD inh,IMPase inh,ALDH1A1 block
O=C(N/N=C/C1CC=CCC1)c1ccc(O)cc1O (stereo not given),-9%,·,?
CC(C)CN1C(=O)c2ccc(NC(=O)c3ccccc3F)cc2C1=O,?,-6,?
Cc1ccc(NC(=O)COC(=O)[C@H](C)N2C(=O)C3CC=CCC3C2=O)cc1S(=O)(=O)N(C)C (stereo not given in full),·,·,-4%
COCCCNC(=S)N1CCN(S(C)(=O)=O)CC1,-7%,·,19%
Cc1ccc(-n2ncc3c(=O)n(CC(=O)N4CCN(c5ccccc5)CC4)cnc32)cc1C,·,·,13%
CCNC(=S)Nc1cc(OCC)c(NC(=O)c2cccs2)cc1OCC,-12%,4,-2%
NCC(O)(CS(=O)(=O)O)c1ccc(Cl)cc1 (stereo not given),-6%,·,-7%
COc1ccc(C=NCC2OCCc3ccccc32)cc1OC (stereo not given),-7%,·,?
CC(C)(C)C1CCc2onc(C(=O)Nc3cccnc3)c2C1 (stereo not given),-2%,-1,-1%
Cc1cc(Cc2cc(C)c(N)cc2C)c(C)cc1N,·,·,22µM*
COc1ccc(/C=C2\CCCC(C(=O)C(F)(F)F)=C2O)cc1OC,·,·,0.13µM*
COCCNC(=O)C(=O)NNC(=O)CCc1ccccc1,·,·,3%
COc1cc(OC)cc(C(=O)NC(=S)N2CCCCCC2)c1,·,·,3%
CCc1cc2c(=O)n(Cc3ccco3)c(SCC(=O)N3CCCc4ccccc43)nc2s1,-26%,9,4.5µM*
OCC1(CCOc2ccccc2)CCN(CCCn2cccn2)CC1,·,·,18%
C/C(Cl)=C\Cn1c(O)c(N=NC(N)=S)c2ccccc21,·,·,1µM*
COc1ccc(CN(C(C)=O)c2cccc(C)c2C)cc1,-4%,10,5µM*
C=C1N(c2cccc(Cl)c2)C(=O)OC1(C)C,·,·,-13%
CCOc1ccc(NC(=O)C2CC(=O)N(C)C(=Nc3ccc4c(c3)OCO4)S2)cc1 (stereo not given),-9%,-3,0%
O=C(O)CSc1ncnc2c1oc1ccccc12,·,-28,6%
COc1ccc(Oc2ncc3ncc(=O)n(Cc4cccs4)c3n2)cc1,-16%,·,?
CN=c1scc(-c2cccs2)n1/N=C/c1ccccc1O,?,·,3%
COc1ccc(/C=N\N=C2/SC(CC(=O)O)C(=O)N2c2ccc(O)cc2)cc1 (stereo not given),·,0,3%
Cc1ccc2[nH]c(O)c(N=O)c2c1,·,·,32µM*
COc1ccccc1C(=O)Nc1ccc(S(=O)(=O)Nc2cc(C)nc(C)n2)cc1,-3%,2,?
SMILES,HPGD inh,IMPase inh,ALDH1A1 block
CC1(C)CC(=O)C(C(C2=C(O)CC(C)(C)CC2=O)c2cccc(O)c2)C(=O)C1 (stereo not given),-9%,1,14µM*
Cc1ccc(NC(=S)NCc2ccc3[nH]c4c(c3c2)CCCC4)cc1,-36%,·,18µM*
CC(C)C(=O)Nc1ncc(Cc2ccc(Cl)cc2)s1,·,·,-6%
CCn1c2ccccc2c2cc(/C=N/O)ccc21,·,·,-1%
Cc1cccc(CCNC(=O)C2CCC(CNc3c(N4CCCC4)c(=O)c3=O)CC2)c1 (stereo not given),13µM*,-2,?
COc1ccc(/C=N/NC(=O)c2ccc(C)cc2)cc1CN1CCN(c2ccc(F)cc2)CC1,-27%,10,2%
CN(C)/N=N/c1nc[nH]c1C(N)=O,-21%,·,?
Cc1ccc(NC(=O)COC(=O)c2ccc([N+](=O)[O-])o2)cc1S(=O)(=O)N1CCCCC1,·,·,25µM*
Cc1ccc(-c2csc(Nc3ccc(S(N)(=O)=O)cc3)n2)o1,·,·,2.2µM*
COC(=O)C1=C(C)NC(=O)NC1c1ccc(-c2ccc(F)cc2)o1 (stereo not given),·,·,-8%
CC(=O)c1cc2c(cc1NC(=O)CCCC(=O)O)OCO2,-14%,0,0%
O=C(O)CCC(=O)CCC(=O)c1ccccc1,-6%,2,?
CC1CC(=O)NN=C1c1ccc(N(C)C)c([N+](=O)[O-])c1 (stereo not given),-7%,4,?
COc1ccc(-c2[nH]ncc2CN(C)CC2CCCCO2)cc1F (stereo not given),·,·,2%
Cc1nc(NC(=O)CSc2nnc(N)s2)c(Cl)cc1Cl,·,·,6%
Cc1ccc(-n2nnnc2SCn2nnc3ccccc3c2=O)cc1,-24%,5,?
O=[N+]([O-])c1ccc(Oc2cnc3ccccc3n2)cc1,·,·,-2%
COc1ccc(OC)c(C2C(C#N)=C(N)Oc3cc(C)n(Cc4ccccn4)c(=O)c32)c1 (stereo not given),-6%,1,-1%
COc1ccc(CN2C(=O)C3C4C=CC(C4)C3C2=O)cc1 (stereo not given),-2%,3,-1%
O=C1NC(=S)S/C1=C\c1ccc(SCc2ccco2)o1,7.1µM*,·,0.89µM*
COc1ccc(-c2nc(CN3CCN(c4ccccc4OC)CC3)c(C)o2)cc1,·,·,7%
Cc1ccccc1Nc1nc(-c2sc(NC(=O)c3ccc([N+](=O)[O-])cc3)nc2C)cs1,-23%,-2,?
Cc1ccc(/C=C/S(=O)(=O)NCC(=O)OCC(=O)N2CC(=O)Nc3ccccc32)cc1,·,·,-8%
COC(=O)CSc1nnc(-c2ccco2)n1Cc1ccco1,-20%,-1,14µM*
CC1CN2C(CCC(C)C2c2ccc(Br)cc2)C(=O)O1 (stereo not given),·,·,28%[13.5 µM]
SMILES,HPGD inh,IMPase inh,ALDH1A1 block
O=c1c(Cl)c(Cl)cnn1Cc1nnc(-c2ccccc2Br)o1,·,·,3.5µM*
O=C(Cc1cccc2ccccc12)N1CCN(c2ncccn2)CC1,·,·,-7%
Cc1ccc(N(C(=O)C2CCC(=O)N2)C2(C(=O)NC3CCCC3)CCCCC2)cc1 (stereo not given),6%,2,-6%
C/C=C/C(=O)Nc1nnc(C2CCCCC2)s1,·,·,-8%
CCOC(=O)CCCOC(=O)c1ccc(S(=O)(=O)N(C)C)cc1,-13%,-5,6%
Cc1ccc(/C=C/C(=O)Nc2cc(=O)n(C)c(=O)n2C)o1,-11%,·,22µM*
Cc1ccc(/C=C/C(=O)Nc2ccc([N+](=O)[O-])cc2)o1,·,-9,12µM*
Cc1cc(C)c(S(=O)(=O)/N=C2/C=C(SCC(=O)O)C(=O)c3ccccc32)cc1C,·,·,7.1µM*
NS(=O)(=O)c1ccc(NC(=O)CSC2=NC(=O)C(c3ccccc3)C(=O)N2)cc1 (stereo not given),·,9,?
O=C(CN1C(=O)C2C3CCC(C3)C2C1=O)NCc1ccco1 (stereo not given),·,·,0%
O=C(NCc1ccco1)c1cnn2cccnc12,·,·,-18%
Cc1ccc(NC(=O)Cc2c[nH]c3ccccc23)cc1S(=O)(=O)N1CCCCCC1,-8%,·,-9%
C[C@@](O)(CNS(=O)(=O)c1ccccc1)c1ccccc1,-3%,·,-3%[13.5 µM]
C/C(CC(=O)NCc1ccco1)=N\NC(=O)Cc1cccc2ccccc12,-11%,-1,13µM*
Cc1cc(C)c2c(=O)[nH]c(SCC(=O)N3CCCCC3)nc2n1,?,-14,?
